For seven molecules, Potency results are on record in PubChem BioAssay (Tox21).

Assay [1] is described as follows: Nuclear factor erythroid 2-related factor 2/antioxidant responsive element (Nrf2/ARE) small molecule agonists: qHTS cell viability counter screen in human keratinocytes (AID 1919968; active = well fitted curve in the direction sought with a large enough effect in the repeat runs; an effect the other way counts as inactive or inconclusive; also: nearly all actives have a fitted effect of over 55% in size; also: potency is read from the fitted curve at half-maximal effect). The procedure, abridged:
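Fluorescence read-out from CellTiter-Fluor after 1 h at 37 C. Wells held HaCaT-derived ARE-luciferase reporter cells (1,500/well) treated 23 h with DMSO-dissolved compounds. Run in the same wells as the luciferase agonist read.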
A general note: qHTS replaces the single test concentration by a dilution series.

Assay [2] is described as follows: Nuclear factor erythroid 2-related factor 2/antioxidant responsive element (Nrf2/ARE) small molecule agonists: luciferase reporter gene qHTS assay in human keratinocytes (AID 1919969). Also: nearly all actives have a fitted effect of over 35% in size. Also: potency is read from the fitted curve at half-maximal effect. Background: Reporter assays use an easily measured gene product as a stand-in for the process of interest.
Assay [3] deals with Gonadotropin-releasing hormone receptor (Homo sapiens) (UniProt P30968). The assay can be described thus: Human gonadotropin-releasing hormone receptor (GnRHR) small molecule agonists, calcium flux assay in GnRHR-HEK293 cells (AID 1920063). Also: nearly all actives have a fitted effect of over 35% in size. The procedure, abridged:
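Calcium-dye fluorescence, Ex/Em=480/540, recorded every 1 sec over 3 min after compound addition to GnRHR-HEK293 cells. Cells had been seeded 18 hours earlier and dye-loaded for 1 hour at 37 C. Fifteen concentrations, triplicates.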

Assay [4] deals with KiSS-1 receptor (Homo sapiens) (UniProt Q969F8). The assay can be described thus: Human kisspeptin (KISS1R) small molecule agonists, calcium flux assay in KISS1R-HEK293 cells (AID 1920064; active = well fitted curve in the direction sought with a large enough effect in the repeat runs; an effect the other way counts as inactive or inconclusive). An outline of the steps:
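Calcium flux read-out: kinetic fluorescence at Ex/Em=480/540, 1 s intervals over 3 min, after pin-tool compound addition to dye-loaded KISS1R-HEK293 cells. Fifteen concentrations, triplicates.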
A general note: Calcium flux is commonly read through the fluorescence of an indicator in the cells.

The nature of assay [5]: G protein-coupled receptor (GPCR) small molecule agonists, calcium flux assay: HEK293 wild type cell line counter screen (AID 1920065). An outline of the steps:
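Agonist mode; 18 h seeding at 37 C, 1 h dye load at 37 C; compounds pinned from DMSO, ATP as positive control; kinetic fluorescence 480/540 nm, 3 min, 1 s reads; 15 concentrations, triplicate.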

The nature of assay [6]: p53 small molecule agonists, cell-based qHTS assay with human liver microsomes (AID 1963577). An outline of the steps:
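Compounds act here after metabolic activation: human liver microsomes and NADPH, both at 0.5 mg/mL final, were co-added to p53RE-bla cells. Incubation ran 16 h at 37 C, followed by LiveBLAzer detection.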

A short description of assay [7]: p53 small molecule agonists, cell-based qHTS assay with rat liver microsomes (AID 1963578). An outline of the steps: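 Read-out is beta-lactamase reporter fluorescence (LiveBLAzer, 2 h, room temperature, dark) in p53RE-bla cells treated 16 h at 37 C with compound, rat liver microsomes and NADPH, both 0.5 mg/mL final.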
Assay [8] in a line: p53 small molecule agonists, cell-based qHTS assay with human liver microsomes: qHTS cell viability counter screen (AID 1963579). Also: nearly all actives have a fitted effect of over 45% in size. The procedure, abridged:
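Cells carrying the p53 response-element beta-lactamase reporter are treated for 16 h at 37 C with test compounds in the presence of human liver microsomes and NADPH (both 0.5 mg/mL final); ATP-based CellTiter-Glo luminescence then reports viability.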

Assay [9] in a line: p53 small molecule agonists, cell-based qHTS assay with rat liver microsomes: qHTS cell viability counter screen (AID 1963580). Also: nearly all actives have a fitted effect of over 45% in size. The procedure, abridged:
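Luminescent ATP readout (CellTiter-Glo, 30 min at room temperature) reports viability of p53RE-bla HCT-116 cells after 16 h at 37 C with test compounds under metabolic activation by rat liver microsomes and NADPH at 0.5 mg/mL final each.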

A short description of assay [10]: p53 small molecule agonists, cell-based qHTS assay: qHTS cell viability counter screen (AID 1963581). Also: nearly all actives have a fitted effect of over 45% in size. An outline of the steps: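 Cytotoxicity read-out: ATP-based luminescence (CellTiter-Glo, 30 min RT) measured in the same wells as the p53 reporter assay, HCT-116 p53RE-bla cells, 16 h compound exposure at 37 C.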
A short description of assay [11]: p53 small molecule agonists, cell-based qHTS assay (AID 1963582; active = well fitted activation curve with a large enough effect in the signal ratio in the repeat runs, not every such curve was filed as active; the % refers to the signal ratio). An outline of the steps:
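Fluorescence intensity read-out of a beta-lactamase reporter under a p53 response element. Cells were exposed to DMSO-dissolved compounds for 16 h at 37 C, then developed with FRET substrate for 2 h at RT.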

Assay [12] deals with 5-hydroxytryptamine receptor 2A (Homo sapiens) (UniProt P28223). The assay can be described thus: 5-hydroxytryptamine receptor 2A (HTR2A) small molecule antagonists, cell-based qHTS assay (AID 1963586). Also: nearly all actives have a fitted effect of over 45% in size. Also: potency is read from the fitted curve at half-maximal effect. An outline of the steps: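 CHO cells stably expressing human HTR2A were plated for 18 h at 37 C, then loaded with calcium dye for 1 h. Compounds were preincubated 5 min at room temperature before DOI (4 nM solution) was added. Kinetic fluorescence was read for 3 min.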
5-hydroxytryptamine receptor 2A (Homo sapiens), sequence (P28223 whole entry, looked up): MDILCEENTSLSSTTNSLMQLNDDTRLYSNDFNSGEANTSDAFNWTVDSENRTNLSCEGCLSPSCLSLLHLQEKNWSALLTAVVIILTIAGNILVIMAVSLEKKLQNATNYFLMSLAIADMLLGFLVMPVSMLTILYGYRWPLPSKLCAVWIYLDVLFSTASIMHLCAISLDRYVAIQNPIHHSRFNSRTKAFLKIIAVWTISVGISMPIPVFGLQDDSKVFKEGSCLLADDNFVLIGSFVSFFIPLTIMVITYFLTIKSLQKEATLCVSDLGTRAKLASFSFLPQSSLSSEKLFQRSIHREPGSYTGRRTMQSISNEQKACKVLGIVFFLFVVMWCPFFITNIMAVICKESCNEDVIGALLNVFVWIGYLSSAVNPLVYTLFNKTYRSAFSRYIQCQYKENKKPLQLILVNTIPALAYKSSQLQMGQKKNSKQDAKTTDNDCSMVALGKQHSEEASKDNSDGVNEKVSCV

For assay [13] the target is unchanged. The assay can be described thus: 5-hydroxytryptamine receptor 2A (HTR2A) small molecule agonists, cell-based qHTS assay (AID 1963587). Also: nearly all actives have a fitted effect of over 30% in size. Also: potency is read from the fitted curve at half-maximal effect. The procedure, abridged: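 HTR2A-CHO cells, plated 18 h at 37 C/5% CO2, dye-loaded 1 h at 37 C; compounds in DMSO added by pin tool (agonist mode). Intracellular calcium flux read as kinetic fluorescence on FDSS over 2 min at 1 s intervals.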

Assay [14] addresses Muscarinic acetylcholine receptor M1 (Homo sapiens) (UniProt P11229). The assay can be described thus: Cholinergic receptor muscarinic 1 (CHRM1) small molecule antagonists, cell-based qHTS assay (AID 1963588). Also: nearly all actives have a fitted effect of over 40% in size. An outline of the steps: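 Compounds were tested at 15 concentrations in three independent runs. Dye-loaded CHRM1-CHO cells were exposed 5 min at room temperature before stimulation by acetylcholine added at 50nM. Intracellular calcium was read kinetically on FDSS for 3 min.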

The target is the same in assay [15]. The assay can be described thus: Cholinergic receptor muscarinic 1 (CHRM1) small molecule agonists, cell-based qHTS assay (AID 1963589). Also: nearly all actives have a fitted effect of over 35% in size. The procedure, abridged:
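Calcium flux read-out: kinetic fluorescence at 1 sec intervals after pin-tool compound addition to dye-loaded CHRM1-CHO cells (human M1). Agonist mode; 15 concentrations tested in triplicate independent runs.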

Assay [16] can be described thus: cAMP Responsive Elements (CRE) small molecule agonists, cell-based qHTS assay (AID 1963590). An outline of the steps: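 Beta-lactamase reporter readout: LiveBLAzer B/G FRET substrate, 2 h at room temperature, added after 3 h compound treatment of CRE-bla HEK 293T cells at 37 C/5% CO2.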
Assay [17] can be described thus: cAMP Responsive Elements (CRE) small molecule antagonists, cell-based qHTS assay (AID 1963591; active = well fitted inhibition curve with a large enough effect in the signal ratio in the repeat runs, not every such curve was filed as active; the % refers to the signal ratio). The procedure, abridged:
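HEK293T CRE-bla; 18 h preincubation; compound pin-transfer; NKH477 0.25 uM final, 3 h, 37 C; LiveBLAzer FRET substrate 2 h RT.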

Assay [18] concerns the target D(2) dopamine receptor (Homo sapiens) (UniProt P14416). The assay can be described thus: Dopamine D2 receptor (DRD2) small molecule agonists, cell-based qHTS assay (AID 1963594). Also: nearly all actives have a fitted effect of over 35% in size. The procedure, abridged:
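HEK293 cells stably expressing DRD2 were cultured 24 h at 37 C, then given Ro20-1724 (0.1 mM final) and compounds for 10 min at room temperature. NKH477 (200nM) was then added for 30 min. cAMP was read by HTRF.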

The target is the same in assay [19]. The assay can be described thus: Dopamine D2 receptor (DRD2) small molecule antagonists, cell-based qHTS assay (AID 1963595; active = well fitted inhibition curve with a large enough effect in the signal ratio in the repeat runs, with a control signal flat; the % refers to the signal ratio). The procedure, abridged:
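Stable D2 receptor HEK293 line, 24 h after seeding. Compound preincubated 10 min, then quinpirole (12 nM) with forskolin analogue NKH477 (200 nM), 30 min, room temperature. Detection by time-resolved FRET of cAMP.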

Assay [20] has as its target Beta-2 adrenergic receptor (Homo sapiens) (UniProt P07550). The assay can be described thus: Adrenergic beta2 receptor (ADRB2) small molecule antagonists, cell-based qHTS assay (AID 1963592). Also: series mostly up to about 92 µM; nearly all actives have a fitted effect of over 50% in size. An outline of the steps: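 Assay format: CHO-ADRB2 cells, 18-20hr seeding at 37C/5% CO2, then compound plus 1nM isoproterenol agonist mix for 0.5hr RT. Homogeneous time-resolved fluorescence cAMP detection after 1hr, expressed as 665/615 nm ratio.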

Inconclusive results are not listed. The source made the active and inactive calls. Unless noted, calls follow the shape of the full dose curve.

Beta-2 adrenergic receptor (Homo sapiens), sequence (P07550 whole entry, looked up): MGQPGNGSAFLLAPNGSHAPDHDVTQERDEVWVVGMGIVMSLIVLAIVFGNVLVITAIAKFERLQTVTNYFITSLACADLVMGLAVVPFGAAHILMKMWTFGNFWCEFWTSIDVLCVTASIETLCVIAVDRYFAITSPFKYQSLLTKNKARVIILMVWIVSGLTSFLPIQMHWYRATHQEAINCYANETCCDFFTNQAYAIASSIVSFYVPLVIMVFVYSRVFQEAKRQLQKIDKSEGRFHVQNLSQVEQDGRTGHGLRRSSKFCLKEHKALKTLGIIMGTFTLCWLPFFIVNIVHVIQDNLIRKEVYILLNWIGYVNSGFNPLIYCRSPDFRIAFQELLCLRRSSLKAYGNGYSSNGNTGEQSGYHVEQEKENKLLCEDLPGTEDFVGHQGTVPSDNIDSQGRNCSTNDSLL
Muscarinic acetylcholine receptor M1 (Homo sapiens), sequence (P11229 whole entry, looked up): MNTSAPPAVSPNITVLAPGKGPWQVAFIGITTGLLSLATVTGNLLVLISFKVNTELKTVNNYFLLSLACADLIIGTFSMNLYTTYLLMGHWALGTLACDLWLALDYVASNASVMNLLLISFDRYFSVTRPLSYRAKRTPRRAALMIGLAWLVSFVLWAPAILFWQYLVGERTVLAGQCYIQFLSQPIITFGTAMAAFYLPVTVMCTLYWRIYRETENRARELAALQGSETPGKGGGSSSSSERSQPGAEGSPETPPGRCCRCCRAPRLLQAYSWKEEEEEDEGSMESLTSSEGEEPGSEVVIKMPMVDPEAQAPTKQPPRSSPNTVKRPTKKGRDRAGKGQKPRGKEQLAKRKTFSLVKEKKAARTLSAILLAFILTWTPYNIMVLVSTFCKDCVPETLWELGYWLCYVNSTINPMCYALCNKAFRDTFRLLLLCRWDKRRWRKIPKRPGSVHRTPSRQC
KiSS-1 receptor (Homo sapiens), sequence (Q969F8 whole entry, looked up): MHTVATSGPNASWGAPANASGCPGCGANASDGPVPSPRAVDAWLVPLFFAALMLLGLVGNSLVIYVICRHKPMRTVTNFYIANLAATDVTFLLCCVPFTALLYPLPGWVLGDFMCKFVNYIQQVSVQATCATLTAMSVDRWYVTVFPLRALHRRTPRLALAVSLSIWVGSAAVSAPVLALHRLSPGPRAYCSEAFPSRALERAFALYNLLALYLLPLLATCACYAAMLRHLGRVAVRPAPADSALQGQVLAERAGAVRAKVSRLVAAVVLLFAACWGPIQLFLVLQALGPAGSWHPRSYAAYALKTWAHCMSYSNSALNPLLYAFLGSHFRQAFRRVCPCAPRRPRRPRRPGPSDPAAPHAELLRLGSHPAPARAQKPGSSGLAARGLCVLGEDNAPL
D(2) dopamine receptor (Homo sapiens), sequence (P14416 whole entry, looked up): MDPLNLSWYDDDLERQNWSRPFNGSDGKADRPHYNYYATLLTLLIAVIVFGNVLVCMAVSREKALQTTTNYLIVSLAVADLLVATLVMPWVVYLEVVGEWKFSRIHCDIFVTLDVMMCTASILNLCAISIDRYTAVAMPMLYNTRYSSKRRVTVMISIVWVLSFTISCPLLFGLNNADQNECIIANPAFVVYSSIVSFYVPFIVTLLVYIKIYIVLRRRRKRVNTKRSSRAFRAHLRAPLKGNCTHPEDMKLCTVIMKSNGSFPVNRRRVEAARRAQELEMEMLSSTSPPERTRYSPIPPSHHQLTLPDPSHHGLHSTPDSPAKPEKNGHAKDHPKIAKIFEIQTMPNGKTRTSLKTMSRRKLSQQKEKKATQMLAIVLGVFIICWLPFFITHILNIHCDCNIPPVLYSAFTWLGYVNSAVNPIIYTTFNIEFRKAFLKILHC
Gonadotropin-releasing hormone receptor (Homo sapiens), sequence (P30968 whole entry, looked up): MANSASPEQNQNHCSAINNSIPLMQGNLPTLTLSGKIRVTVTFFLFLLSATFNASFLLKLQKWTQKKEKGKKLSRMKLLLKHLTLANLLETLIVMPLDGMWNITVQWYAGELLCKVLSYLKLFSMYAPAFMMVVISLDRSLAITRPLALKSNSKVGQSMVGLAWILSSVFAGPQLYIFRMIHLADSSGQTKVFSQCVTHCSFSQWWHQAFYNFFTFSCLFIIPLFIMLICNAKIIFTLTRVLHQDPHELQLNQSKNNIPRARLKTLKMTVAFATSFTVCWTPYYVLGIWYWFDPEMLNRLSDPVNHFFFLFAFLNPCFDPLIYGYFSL

Regarding `CNC(C)Cc1ccc2c(c1)OCO2` (centres undefined), the Potency entry in [1], in [3], in [4], in [5], in assay [6] and in [7] was “inactive” each time. Besides, the Potency result in [8], in assay [9], in assay [10], in assay [11], in [14] and in assay [15] was “inactive” throughout. The Potency result in assay [16], in [17], in [18] and in assay [19] was “inactive” throughout. Further, the Potency was 84.3 µM (active) in [2], 1.03 µM (active) in assay [12] and 0.602 µM (active) in [13].

Consider `O=CNC(N1CCN(C(NC=O)C(Cl)(Cl)Cl)CC1)C(Cl)(Cl)Cl` (centres undefined), for which the Potency result in assay [1], in [2], in assay [3], in [4], in assay [5] and in assay [6] was “inactive” throughout. For the same molecule, the Potency result in [7], in assay [8], in assay [9], in assay [10], in assay [11] and in [12] was “inactive” throughout. In addition, the Potency result in assay [13], in assay [15], in assay [20] and in assay [18] was “inactive” each time.

Consider `CC1(C)[C@H](/C=C2\CCSC2=O)[C@@H]1C(=O)OCc1coc(Cc2ccccc2)c1`, for which the Potency result in assay [1], in assay [3], in [4], in assay [5], in [6] and in [7] was “inactive” in each case. Besides, the Potency result in [8], in assay [9], in [10], in assay [11], in assay [13] and in [14] was “inactive” throughout. Besides, the Potency entry in [15], in assay [18] and in assay [19] was “inactive” each time. In addition, the figures for the Potency in assay [2] and in assay [12] were 61.1 µM (active) and 2.65 µM (active), respectively.

Take `CCCCCCCCCCCCN(C)C`: the Potency entry in assay [1], in [2], in [3], in assay [4], in [5] and in assay [6] was “inactive” each time. Moreover, the Potency entry in [7], in assay [8], in assay [9], in assay [10], in assay [11] and in assay [12] was “inactive” in each case. Also, the Potency entry in assay [13], in assay [14], in [16], in assay [20], in assay [18] and in assay [19] was “inactive” throughout.

With `O=NN1CCN(N=O)CC1`, the Potency entry in assay [1], in assay [2], in assay [3], in [4], in assay [5] and in assay [6] was “inactive” in each case. Besides, the Potency result in assay [7], in assay [8], in [9], in assay [10], in [11] and in [12] was “inactive” throughout. For the same molecule, the Potency result in assay [13], in assay [15], in [17], in assay [18] and in [19] was “inactive” in each case.

Consider `CCOc1cccc(C2(N3CCN(c4ccccc4)CC3)CCC(C)CC2)c1` (centres undefined), for which the Potency entry in assay [1], in assay [2], in assay [3], in assay [4], in assay [5] and in assay [6] was “inactive” each time. Besides, the Potency entry in assay [7], in assay [8], in assay [9], in [10], in assay [11] and in assay [12] was “inactive” throughout. In addition, the Potency entry in assay [13], in assay [15], in [16], in assay [17], in [20] and in assay [18] was “inactive” each time. The Potency entry in assay [19] was “inactive”.

On to `CCC(OC(C)=O)C(CC(C)NC)(c1ccccc1)c1ccccc1` (centres undefined), for which, in assay [1], the Potency is 54.9 µM (active). The Potency result in assay [2], in assay [3], in assay [4], in assay [5], in assay [6] and in assay [7] was “inactive” each time. In addition, the Potency result in assay [8], in assay [9], in assay [10], in assay [11], in [12] and in assay [14] was “inactive” in each case. Further, the Potency result in assay [15], in assay [17], in [20], in [18] and in assay [19] was “inactive” each time.
